In PubChem BioAssay:
Calls of active or inactive are those of the source.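 Rule for the calls: active = Her2 level under about 52% in both replicate screens, with viability over 70% of control (limit read from the data); inconclusive = Her2 under the limit in one screen only, or viability under 70%; inactive = Her2 level above the set limit.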

System: not listed separately
Assay: Her2 expression decrease, cell viability multiplex – SKBR3 breast tumor cells, AlphaScreen, ATP viability, primary screen (AID 461);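 for Her2 level: lower value means less Her2 protein in the cells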;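 for viability: percent of carrier control wells set as 100% viability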
Settings: SKBR3 Her2 protein level, 18-24 h, measured here: SKBR3 viability, ATP luminescence, at 10 µM
COc1ccccc1NC(=O)CSc1nnc(-c2ccncc2)o1 showed a viability of 108%. For CCOc1ccc2oc(-c3ccccc3)c(C(=O)N3CCN(CCO)CC3)c2c1, the viability was 97.5%. O=S(=O)(NCC1CCCO1)c1ccc(S(=O)(=O)N2CCc3ccccc3C2)cc1 (stereo not given) gave a viability of 90%. Work on CCC(C(=O)Nc1ncccn1)(C(F)(F)F)C(F)(F)F yielded a viability of 86.5%. O=C(Cc1ccc(Br)cc1)N1CCCCCC1 showed a viability of 108%. For Cc1ccc2cc(C(c3nnnn3CC3CCCO3)N3CCc4ccccc4C3)c(=O)[nH]c2c1 (stereo not given), the viability was 87%. For S=C(NCC1CCCO1)n1nnc2ccccc21 (stereo not given), the viability was 121%. Work on CO/C([O-])=N/c1c[n+](-c2ccc(C)cc2)no1 yielded a viability of 100%. CNc1ccc(C(O)(C(F)(F)F)C(F)(F)F)cc1C(O)(C(F)(F)F)C(F)(F)F showed a viability of 98%. Molecule COc1ccccc1-n1c(SCC(=O)Nc2ccc3c(c2)OCO3)nc2c(c1=O)SCC2 has a viability of 82.5%. For O=c1cc(C(F)F)oc2c1ccc1ccccc12, the viability was 93.5%. For CCOc1cc(C2/C(=C(/O)c3ccc(OC(C)C)cc3)C(=O)C(=O)N2CCCOC)ccc1O (stereo not given), the viability was 91.5%. Cc1ccc(S(=O)(=O)Cn2nnnc2CN(Cc2ccco2)Cc2cccs2)cc1 gave a viability of 91.5%. Cc1c(NC(=O)c2ccc(COc3ccc4ccccc4c3)o2)c(=O)n(-c2ccccc2)n1C gave a viability of 88.5%. With COc1ccc(Cc2nc(-c3ccc(Br)cc3)no2)cc1 the viability was 72.5%. Work on CC(CCc1ccccc1)NC(=O)c1ccc(Br)o1 (stereo not given) yielded a viability of 110%. For O=C1CC(c2ccsc2)c2cc3c(cc2N1)OCCO3 (stereo not given), the viability was 103%. CCCN1C(=O)c2cc(C(=O)O)ccc2C1O (stereo not given) gave a viability of 113%. Cc1ccccc1-c1nc2ccccc2c(=O)n1C1CCS(=O)(=O)C1 (stereo not given) showed a viability of 96.5%. Work on COC1CCCCC1NS(=O)(=O)c1ccccc1 (stereo not given) yielded a viability of 106%. In the case of CCOC(=O)N1CCN(Cc2nc3c(c(=O)[nH]c(=O)n3C)n2Cc2cc(C)ccc2C)CC1, the viability is reported as 102%. Molecule O=C(NCC1COc2ccccc2O1)c1ccc(NC(=O)c2ccco2)cc1 (stereo not given) has a viability of 85.5%. For COCCN(C(=O)CNC(=O)c1ccco1)C(C(=O)NC1CCCCC1)c1cccc(OC)c1 (stereo not given), the viability was 96%. Work on Cc1sc2ncnc(SCC(=O)N3CCCC3)c2c1C yielded a viability of 124%. With CCC(C)(C)n1nnnc1C(c1ccc(OC)c(OC)c1)N1CCN(c2ccccc2)CC1 (stereo not given) the viability was 85%. OC(CN1CCCCC1)Cn1c(C(F)(F)F)nc2ccccc21 (stereo not given) showed a viability of 85.5%. O=C(CN(c1ccccc1)S(=O)(=O)c1ccccc1)N1CCN(Cc2ccc3c(c2)OCO3)CC1 showed a viability of 104%. In the case of COc1ccc(CC(=O)OCn2nnc3ccccc3c2=O)cc1, the viability is reported as 101%. With N#CC(C(=O)Nc1ccc(Cl)c(Cl)c1)=C1Nc2ccccc2N1 the viability was 90.5%. With COc1ccc(C)cc1NC(=O)CN1CCN(S(=O)(=O)c2ccc(Cl)cc2)CC1 the viability was 81.5%. For CCCCCn1c2nc3ccccc3nc2c2c(=O)n(CC(C)C)cnc21, the viability was 116%. CCn1ncc(C2=NOC(C(=O)Nc3ccc4c(c3)OCO4)C2)c1C (stereo not given) showed a viability of 95.5%. COc1ccc(CCNS(=O)(=O)c2ccc3c(c2)CCN3C(=O)CCC(=O)O)cc1OC showed a viability of 104%. Work on O=C(CS(=O)(=O)c1cn(Cc2ccc(Cl)cc2)c2ccccc12)N1CCOCC1 yielded a viability of 84%. With CCCS(=O)(=O)C(=C1Nc2ccccc2N1)S(=O)(=O)CCC the viability was 105%. Work on CCn1c(CCC(=O)Nc2nc3c(s2)CCCC3)nc2cc(S(=O)(=O)N(C)C)ccc21 yielded a viability of 89.5%. Molecule Cc1nn(-c2ccccc2)c2c1C(O)n1c(nc3ccccc31)S2 (stereo not given) has a viability of 91%. For CCSc1nc2ccccc2n1CCC(=O)O, the viability was 99%. COc1cccc(CN=CC2=C(O)CC(C)(C)CC2=O)c1OC gave a viability of 106%. In the case of CCOC(=O)NC(=O)CSc1nnnn1-c1ccc(Cl)cc1, the viability is reported as 86.5%.

Target: Receptor tyrosine-protein kinase erbB-2 (Homo sapiens) (UniProt P04626)
Sequence (P04626 whole entry, looked up): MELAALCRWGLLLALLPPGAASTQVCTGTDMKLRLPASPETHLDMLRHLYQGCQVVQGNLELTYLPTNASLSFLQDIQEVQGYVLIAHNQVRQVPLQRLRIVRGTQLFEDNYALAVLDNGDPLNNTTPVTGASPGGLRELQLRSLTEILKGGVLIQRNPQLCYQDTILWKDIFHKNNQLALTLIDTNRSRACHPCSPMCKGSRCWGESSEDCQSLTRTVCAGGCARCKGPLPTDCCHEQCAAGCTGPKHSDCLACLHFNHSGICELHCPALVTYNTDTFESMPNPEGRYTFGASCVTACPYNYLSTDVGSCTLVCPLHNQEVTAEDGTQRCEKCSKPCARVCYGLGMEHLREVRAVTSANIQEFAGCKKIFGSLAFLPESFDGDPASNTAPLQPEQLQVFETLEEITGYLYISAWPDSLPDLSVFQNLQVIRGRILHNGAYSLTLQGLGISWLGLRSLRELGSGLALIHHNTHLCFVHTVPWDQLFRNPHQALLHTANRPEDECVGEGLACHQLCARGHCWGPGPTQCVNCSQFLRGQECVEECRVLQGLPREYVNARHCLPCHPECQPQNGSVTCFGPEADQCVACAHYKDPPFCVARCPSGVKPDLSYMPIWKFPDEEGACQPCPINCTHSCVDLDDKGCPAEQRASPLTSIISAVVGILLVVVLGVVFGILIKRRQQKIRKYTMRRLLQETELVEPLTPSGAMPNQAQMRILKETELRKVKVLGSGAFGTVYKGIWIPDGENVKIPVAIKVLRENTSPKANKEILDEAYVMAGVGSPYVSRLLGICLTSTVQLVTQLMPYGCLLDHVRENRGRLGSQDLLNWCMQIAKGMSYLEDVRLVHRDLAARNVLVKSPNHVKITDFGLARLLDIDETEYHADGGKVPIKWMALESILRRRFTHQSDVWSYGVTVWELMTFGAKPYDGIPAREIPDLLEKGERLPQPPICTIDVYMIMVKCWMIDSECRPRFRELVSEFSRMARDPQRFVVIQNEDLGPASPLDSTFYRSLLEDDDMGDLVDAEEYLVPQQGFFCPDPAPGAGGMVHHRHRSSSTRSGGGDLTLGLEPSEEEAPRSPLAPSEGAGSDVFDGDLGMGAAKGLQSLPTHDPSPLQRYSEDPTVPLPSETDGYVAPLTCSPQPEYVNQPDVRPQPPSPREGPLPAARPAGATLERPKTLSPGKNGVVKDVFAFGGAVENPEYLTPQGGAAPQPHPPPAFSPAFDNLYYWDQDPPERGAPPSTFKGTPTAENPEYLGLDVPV
Assay: as above
Settings: 18-24 h, at 10 µM, stronger effect = lower value
For COc1ccccc1NC(=O)CSc1nnc(-c2ccncc2)o1, the Her2 level was 96% (inactive). For CCOc1ccc2oc(-c3ccccc3)c(C(=O)N3CCN(CCO)CC3)c2c1, the Her2 level was 83% (inactive). With O=S(=O)(NCC1CCCO1)c1ccc(S(=O)(=O)N2CCc3ccccc3C2)cc1 (stereo not given) the Her2 level was 93.5% (inactive). In the case of CCC(C(=O)Nc1ncccn1)(C(F)(F)F)C(F)(F)F, the Her2 level is reported as 99% (inactive). In the case of O=C(Cc1ccc(Br)cc1)N1CCCCCC1, the Her2 level is reported as 106% (inactive). In the case of Cc1ccc2cc(C(c3nnnn3CC3CCCO3)N3CCc4ccccc4C3)c(=O)[nH]c2c1 (stereo not given), the Her2 level is reported as 82% (inactive). With S=C(NCC1CCCO1)n1nnc2ccccc21 (stereo not given) the Her2 level was 49% (active). With CO/C([O-])=N/c1c[n+](-c2ccc(C)cc2)no1 the Her2 level was 92.5% (inactive). In the case of CNc1ccc(C(O)(C(F)(F)F)C(F)(F)F)cc1C(O)(C(F)(F)F)C(F)(F)F, the Her2 level is reported as 73% (inactive). In the case of COc1ccccc1-n1c(SCC(=O)Nc2ccc3c(c2)OCO3)nc2c(c1=O)SCC2, the Her2 level is reported as 112% (inactive). With O=c1cc(C(F)F)oc2c1ccc1ccccc12 the Her2 level was 98.5% (inactive). For CCOc1cc(C2/C(=C(/O)c3ccc(OC(C)C)cc3)C(=O)C(=O)N2CCCOC)ccc1O (stereo not given), the Her2 level was 83.5% (inactive). For Cc1ccc(S(=O)(=O)Cn2nnnc2CN(Cc2ccco2)Cc2cccs2)cc1, the Her2 level was 97.5% (inactive). For Cc1c(NC(=O)c2ccc(COc3ccc4ccccc4c3)o2)c(=O)n(-c2ccccc2)n1C, the Her2 level was 91% (inactive). For COc1ccc(Cc2nc(-c3ccc(Br)cc3)no2)cc1, the Her2 level was 106% (inactive). With CC(CCc1ccccc1)NC(=O)c1ccc(Br)o1 (stereo not given) the Her2 level was 86% (inactive). For O=C1CC(c2ccsc2)c2cc3c(cc2N1)OCCO3 (stereo not given), the Her2 level was 98.5% (inactive). For CCCN1C(=O)c2cc(C(=O)O)ccc2C1O (stereo not given), the Her2 level was 100% (inactive). In the case of Cc1ccccc1-c1nc2ccccc2c(=O)n1C1CCS(=O)(=O)C1 (stereo not given), the Her2 level is reported as 91.5% (inactive). In the case of COC1CCCCC1NS(=O)(=O)c1ccccc1 (stereo not given), the Her2 level is reported as 96.5% (inactive). With CCOC(=O)N1CCN(Cc2nc3c(c(=O)[nH]c(=O)n3C)n2Cc2cc(C)ccc2C)CC1 the Her2 level was 105% (inactive). For O=C(NCC1COc2ccccc2O1)c1ccc(NC(=O)c2ccco2)cc1 (stereo not given), the Her2 level was 83% (inactive). With COCCN(C(=O)CNC(=O)c1ccco1)C(C(=O)NC1CCCCC1)c1cccc(OC)c1 (stereo not given) the Her2 level was 103% (inactive). With Cc1sc2ncnc(SCC(=O)N3CCCC3)c2c1C the Her2 level was 95.5% (inactive). With CCC(C)(C)n1nnnc1C(c1ccc(OC)c(OC)c1)N1CCN(c2ccccc2)CC1 (stereo not given) the Her2 level was 86% (inactive). With OC(CN1CCCCC1)Cn1c(C(F)(F)F)nc2ccccc21 (stereo not given) the Her2 level was 103% (inactive). For O=C(CN(c1ccccc1)S(=O)(=O)c1ccccc1)N1CCN(Cc2ccc3c(c2)OCO3)CC1, the Her2 level was 73% (inactive). With COc1ccc(CC(=O)OCn2nnc3ccccc3c2=O)cc1 the Her2 level was 86% (inactive). With N#CC(C(=O)Nc1ccc(Cl)c(Cl)c1)=C1Nc2ccccc2N1 the Her2 level was 72.5% (inactive). For COc1ccc(C)cc1NC(=O)CN1CCN(S(=O)(=O)c2ccc(Cl)cc2)CC1, the Her2 level was 87% (inactive). In the case of CCCCCn1c2nc3ccccc3nc2c2c(=O)n(CC(C)C)cnc21, the Her2 level is reported as 103% (inactive). For CCn1ncc(C2=NOC(C(=O)Nc3ccc4c(c3)OCO4)C2)c1C (stereo not given), the Her2 level was 139% (inactive). In the case of COc1ccc(CCNS(=O)(=O)c2ccc3c(c2)CCN3C(=O)CCC(=O)O)cc1OC, the Her2 level is reported as 89% (inactive). For O=C(CS(=O)(=O)c1cn(Cc2ccc(Cl)cc2)c2ccccc12)N1CCOCC1, the Her2 level was 92.5% (inactive). With CCCS(=O)(=O)C(=C1Nc2ccccc2N1)S(=O)(=O)CCC the Her2 level was 97.5% (inactive). For CCn1c(CCC(=O)Nc2nc3c(s2)CCCC3)nc2cc(S(=O)(=O)N(C)C)ccc21, the Her2 level was 80% (inactive). With Cc1nn(-c2ccccc2)c2c1C(O)n1c(nc3ccccc31)S2 (stereo not given) the Her2 level was 77.5% (inactive). For CCSc1nc2ccccc2n1CCC(=O)O, the Her2 level was 91.5% (inactive). In the case of COc1cccc(CN=CC2=C(O)CC(C)(C)CC2=O)c1OC, the Her2 level is reported as 114% (inactive). In the case of CCOC(=O)NC(=O)CSc1nnnn1-c1ccc(Cl)cc1, the Her2 level is reported as 94% (inactive).
